Measurements: PubChem BioAssay (NCI)
This is part of a sample that, as a whole, favours compounds with a hit. Of some 83,000 tested, about 20% had one in any assay.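 Negative percent growth values reflect cell death: -40 means 40% of the cells present at the start died, and -100 means all died.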 Active and inactive are the calls of the source. How the source made its calls: active means growth percent below 10; inactive means the rest.

tested on: MDA-MB-468 breast; assay: NCI-60 one-dose screen, 48 h (100 = growth as untreated, 0 = no growth, -100 = all killed); details: 10 µM unless noted

Row | Compound | growth
1 | COc1cc(N=Nc2cc(S(=O)(=O)O)cc3cc(S(=O)(=O)O)cc(O)c23)c(C)cc1N=Nc1c(S(=O)(=O)O)cc2cc(Nc3ccccc3)ccc2c1O | 115% (inactive)
2 | O=C(O)c1ccc(-n2cc(CNc3ccc(Oc4ccccc4)cc3)c(-c3ccccc3)n2)cc1 | 99.8% (inactive)
3 | O=[N+]([O-])c1cc(S(=O)(=O)Nc2ccccc2)ccc1Cl | -33.4% (active)
4 | CCN(CC)CCSCCCNc1c2ccc(Cl)cc2nc2ccc(OC)cc12 | -50.2% (active)
5 | COc1cc(OC)c(/C=C/C(=O)c2c(N)cc(OC)cc2OC)c(OC)c1 | -17.1% (active)
6 | COc1cc(N)ccc1Nc1c2ccccc2nc2ccccc12 | 92.4% (inactive)
7 | Fc1cccc(CNc2c3ccccc3nc3ccccc23)c1F | 22% (inactive)
8 | COc1ccc(C2=C(c3cc(OC)c(OC)c(OC)c3)C(=O)CC2)cc1 | 4.52% (active)
9 | C=CCNc1ccccc1 | 108% (inactive)
10 | O=[N+]([O-])c1ccc(-c2ncc(-c3ccc(O)cc3O)[nH]2)cc1 | 107% (inactive)
11 | COc1ccc(-c2nocc2-c2cccs2)cc1 | 97% (inactive)
12 | CN(C)c1ccc(C(C#N)(c2ccccc2)c2ccc(N(C)C)cc2)cc1 | 82.8% (inactive)
13 | CC(=O)OCC1CCC(COC(C)=O)CC1 (stereo unspecified) | 110% (inactive)
14 | O=C1/C(=C/c2ccc([N+](=O)[O-])cc2)SC(=Nc2ccccc2)N1Nc1ccccc1 | 87.8% (inactive)
15 | N=C(N)c1ccc(-c2ccc(-c3ccc(-c4cccs4)s3)s2)cc1F | 79.5% (inactive)
16 | NNC(=S)N1N=C(c2cc3ccccc3o2)CC1c1c[nH]c2ccccc12 (stereo unspecified) | 15.3% (inactive)
